Laboratory results reported in PubChem BioAssay (EPA / NIEHS).
Results filed as inconclusive are left out. The source made the active and inactive calls. Rule for the calls, unless noted: active = hit-call score of the fitted dose curve at least 0.9, where 1 is the maximum; inactive = score below 0.9.

Legend:
[1] = BSK_LPS_SRB: Viability Assessment in the BioMAP Diversity Plus: LPS Assay (AID 2283079); details: primary human HUVEC with PBMC;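 note: total protein by sulforhodamine B absorbance as a cytotoxicity measure; measured one day after compound addition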
How it was run: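 SRB viability endpoint: cells fixed with 10% TCA, stained with 0.1% SRB, read at 560 nm, 24 h post-dose. HUVEC/PBMC co-culture; signal change in either direction scored relative to DMSO.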

[2] = read-out: Interleukin-1 alpha (IL1a), IL1A (gene 3552); test: BSK_LPS_IL1a: BioMAP Diversity Plus: LPS Assay for Interleukin-1 alpha (IL1a) Biomarker Activity (AID 2283080); details: primary human HUVEC with PBMC; actives raise or lower the signal
How it was run: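 Readout is IL-1a level by ELISA, 24 h post-dose, fitted as gain or loss relative to DMSO. System: LPS-activated human primary co-culture of vascular endothelium and peripheral blood mononuclear cells, with parallel SRB total-protein cytotoxicity.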

[3] = read-out: Monocyte Chemoattractant Protein-1 (MCP1), CCL2 (gene 6347); test: BSK_LPS_MCP1: BioMAP Diversity Plus: LPS Assay for Monocyte Chemoattractant Protein-1 (MCP1) Biomarker Activity (AID 2283081); details: primary human HUVEC with PBMC; actives raise or lower the signal
How it was run: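 Secreted MCP-1 read by ELISA at 24 h post-dosing in an LPS-activated co-culture of endothelial cells with peripheral blood mononuclear cells. Fits run in both directions, DMSO as baseline; parallel SRB staining tracks overt cytotoxicity.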

[4] = BSK_LPS_PGE2: BioMAP Diversity Plus: LPS Assay for Prostaglandin E2 (PGE2) Biomarker Activity (AID 2283082); details: primary human HUVEC with PBMC; actives raise or lower the signal
How it was run: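 HUVEC plus human PBMC co-culture stimulated with LPS; secreted PGE2 quantified by ELISA 24 h after chemical dosing. Activity fitted bidirectionally against DMSO baseline; parallel SRB staining (0.1% SRB after 10% TCA fixation, 560 nm) flags overt cytotoxicity.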

[5] = read-out: Macrophage colony-stimulating factor (MCSF), CSF1 (gene 1435); test: BSK_LPS_MCSF: BioMAP Diversity Plus: LPS Assay for Macrophage colony-stimulating factor (MCSF) Biomarker Activity (AID 2283083); details: primary human HUVEC with PBMC; actives raise or lower the signal
How it was run: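 Bidirectional fitting against DMSO was applied to M-CSF levels read by ELISA at 24 h post-dose. The system pairs human umbilical vein endothelium with peripheral blood mononuclear cells; parallel SRB staining tracked cytotoxicity.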

[6] = read-out: Tissue Factor, F3 (gene 2152); test: BSK_LPS_TissueFactor: BioMAP Diversity Plus: LPS Assay for Tissue Factor Biomarker Activity (AID 2283084); details: primary human HUVEC with PBMC; actives raise or lower the signal
How it was run: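 Compound was added to an endothelial cell/PBMC co-culture, and after 24 h tissue factor (CD142) was read by ELISA. Gain or loss of signal was fitted against a DMSO baseline, and parallel SRB staining (560 nm) tracked overt cytotoxicity.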

[7] = read-out: Tumor necrosis factor (Homo sapiens) (UniProt P01375); test: BSK_LPS_TNFa: BioMAP Diversity Plus: LPS Assay for Tumour Necrosis Factor alpha (TNFa) Biomarker Activity (AID 2283085); details: primary human HUVEC with PBMC; actives raise or lower the signal
How it was run: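 Human umbilical vein endothelial cells co-cultured with PBMC and stimulated with LPS. TNFa was measured by ELISA 24 h after chemical dosing, fitted bidirectionally relative to DMSO.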

[8] = read-out: Vascular cell adhesion molecule 1 (VCAM1), VCAM1 (gene 7412); test: BSK_LPS_VCAM1: BioMAP Diversity Plus: LPS Assay for Vascular cell adhesion molecule 1 (VCAM1) Biomarker Activity (AID 2283086); details: primary human HUVEC with PBMC; actives raise or lower the signal
How it was run: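 Human umbilical vein endothelial cells co-cultured with PBMC and stimulated with LPS; VCAM-1 measured by ELISA 24 h after dosing. Bidirectional curve fitting against DMSO baseline; cytotoxicity tracked in parallel by SRB total-protein staining.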

CD38, CD38 (gene 952) = test: BSK_SAg_CD38: BioMAP Diversity Plus: SAg Assay for CD38 Biomarker Activity (AID 2283087); details: primary human HUVEC with PBMC; actives raise or lower the signal
How it was run: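 Human HUVEC plus PBMC co-culture stimulated with superantigen; CD38 measured by ELISA 24 h after chemical dosing. Fluorescence read-out, bidirectional fit against DMSO; cytotoxicity tracked in parallel by SRB and Alamar Blue.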

CD40, CD40 (gene 958) = test: BSK_SAg_CD40: BioMAP Diversity Plus: SAg Assay for CD40 Biomarker Activity (AID 2283088); details: primary human HUVEC with PBMC; actives raise or lower the signal
How it was run: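 CD40 is measured by fluorescence ELISA in an endothelial/PBMC primary human co-culture at 24 h post-dose. Fitting is bidirectional, DMSO baseline. Parallel SRB staining (560 nm) flags cytotoxicity.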

CD69, CD69 (gene 969) = test: BSK_SAg_CD69: BioMAP Diversity Plus: SAg Assay for CD69 Biomarker Activity (AID 2283089); details: primary human HUVEC with PBMC; actives raise or lower the signal
How it was run: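 HUVEC co-cultured with PBMC were dosed with chemical, and CD69 was measured by ELISA with fluorescence read-out 24 h later. Bidirectional curve fitting used DMSO as negative control and activity baseline.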

[9] = read-out: Monocyte Chemoattractant Protein-1 (MCP1), CCL2 (gene 6347); test: BSK_SAg_MCP1: BioMAP Diversity Plus: SAg Assay for Monocyte Chemoattractant Protein-1 (MCP1) Biomarker Activity (AID 2283090); details: primary human HUVEC with PBMC; actives raise or lower the signal
How it was run: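 MCP-1 levels in the endothelial–PBMC SAg co-culture were quantified by ELISA at 24 h post-dosing; both increases and decreases versus DMSO scored. Cytotoxicity monitored by SRB total protein in parallel cultures.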

[10] = read-out: E-selectin (Homo sapiens) (UniProt P16581); test: BSK_SAg_Eselectin: BioMAP Diversity Plus: SAg Assay for Eselectin Biomarker Activity (AID 2283091); details: primary human HUVEC with PBMC; actives raise or lower the signal
How it was run: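 Cell-surface E-selectin is read by ELISA at 24 h in the SAg co-culture of HUVEC and PBMC. Curves are fitted in both directions relative to DMSO. Parallel SRB total-protein staining tracks overt toxicity.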

[11] = read-out: Monokine induced gamma interferon (MIG), CXCL9 (gene 4283); test: BSK_SAg_MIG: BioMAP Diversity Plus: SAg Assay for Monokine induced gamma interferon (MIG) Biomarker Activity (AID 2283092); details: primary human HUVEC with PBMC; actives raise or lower the signal
How it was run: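 HUVEC plus human PBMC co-culture, chemicals dosed and MIG (CXCL9) quantified by ELISA at 24 h. Bidirectional curve fitting against DMSO as negative control and baseline, so both gain and loss of signal count as activity.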

[12] = BSK_SAg_PBMCCytotoxicity: PBMC Cytotoxicity Assessment in the BioMAP Diversity Plus: SAg Assay (AID 2283093); details: primary human HUVEC with PBMC;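 note: PBMC viability measured as Alamar Blue reduction fluorescence at 546/580 nm; fitted both ways against DMSO so a hit may be loss or gain of signal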
How it was run: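 Human umbilical vein endothelial cells co-cultured with PBMC; PBMC (75,000/well) pre-treated with compound 1 h, then activated with SEB and TSST-1 (20 ng/mL final each) for 90 h. Alamar Blue added 6 h, fluorescence 546/580 nm; bidirectional fit versus DMSO.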

[13] = read-out: Interleukin-8 (IL8), CXCL8 (gene 3576); test: BSK_SAg_IL8: BioMAP Diversity Plus: SAg Assay for Interleukin-8 (IL8) Biomarker Activity (AID 2283094); details: primary human HUVEC with PBMC; actives raise or lower the signal
How it was run: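 Human umbilical vein endothelial cells co-cultured with PBMC, stimulated with superantigen; IL-8 measured by ELISA 24 h after chemical dosing. Bidirectional fitting versus DMSO; SRB staining in parallel cultures tracks cytotoxicity.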

[14] = BSK_SAg_Proliferation: Cell Proliferation Assessment in the BioMAP Diversity Plus: SAg Assay (AID 2283095); details: primary human HUVEC with PBMC
How it was run: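 Human umbilical vein endothelial cells co-cultured with PBMC; sulforhodamine B total-protein staining (0.1% SRB after 10% TCA fixation, absorbance 560 nm) at 96 h in sub-confluent culture. Fitted bidirectionally against DMSO.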

[15] = BSK_SAg_SRB: Viability Assessment in the BioMAP Diversity Plus: SAg Assay (AID 2283096); details: primary human HUVEC with PBMC;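 note: cells read one day after compound addition; hits may be either gain or loss of signal compared with DMSO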
How it was run: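 Endothelial/PBMC primary human co-culture; compound 24 h; fix 10% TCA, stain 0.1% SRB, A560; protein content as cytotoxicity proxy; bidirectional curve fit, DMSO = baseline.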

[16] = molecular target: human CYP19A1, CYP19A1 (gene 1588) (UniProt P11511); test: NVS_ADME_hCYP19A1: NovaScreen (NVS) CYP450-related Enzyme Activity (ADME) Assay for human CYP19A1 (AID 2283098; active = hit-call score of the fitted dose curve at least 0.9, where 1 is the maximum;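 for AC50: potency for inhibitors seen as loss of fluorescent enzyme signal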)
Sequence of human CYP19A1, CYP19A1 (gene 1588) (P11511 whole entry, looked up): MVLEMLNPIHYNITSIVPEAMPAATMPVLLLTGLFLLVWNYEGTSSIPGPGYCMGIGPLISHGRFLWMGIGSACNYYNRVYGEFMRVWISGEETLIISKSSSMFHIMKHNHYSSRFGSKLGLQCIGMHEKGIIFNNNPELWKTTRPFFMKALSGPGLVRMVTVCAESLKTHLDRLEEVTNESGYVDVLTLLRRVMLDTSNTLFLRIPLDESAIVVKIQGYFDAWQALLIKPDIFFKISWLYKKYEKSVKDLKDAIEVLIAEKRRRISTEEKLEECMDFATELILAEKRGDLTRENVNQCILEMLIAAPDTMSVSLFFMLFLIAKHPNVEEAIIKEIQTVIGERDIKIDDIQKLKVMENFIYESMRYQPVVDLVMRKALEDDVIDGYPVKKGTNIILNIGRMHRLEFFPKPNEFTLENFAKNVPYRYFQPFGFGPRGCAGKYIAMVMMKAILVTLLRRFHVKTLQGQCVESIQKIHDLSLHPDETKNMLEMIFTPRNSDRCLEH
How it was run: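 Cell-free enzyme assay with recombinant protein and a specific fluorogenic substrate, read by fluorescence intensity 0.5 h after dosing. Primary screen ran in duplicate at 10 uM; actives were retested in concentration series. Loss of signal versus acetonitrile baseline.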

Sequence of Tumor necrosis factor (Homo sapiens) (P01375 whole entry, looked up): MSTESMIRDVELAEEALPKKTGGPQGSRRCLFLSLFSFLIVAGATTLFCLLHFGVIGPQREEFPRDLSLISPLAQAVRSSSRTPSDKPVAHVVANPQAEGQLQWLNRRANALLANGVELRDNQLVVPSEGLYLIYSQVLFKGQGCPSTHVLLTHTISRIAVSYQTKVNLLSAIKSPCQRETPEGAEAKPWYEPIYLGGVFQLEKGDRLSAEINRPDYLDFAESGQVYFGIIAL
Sequence of E-selectin (Homo sapiens) (P16581 whole entry, looked up): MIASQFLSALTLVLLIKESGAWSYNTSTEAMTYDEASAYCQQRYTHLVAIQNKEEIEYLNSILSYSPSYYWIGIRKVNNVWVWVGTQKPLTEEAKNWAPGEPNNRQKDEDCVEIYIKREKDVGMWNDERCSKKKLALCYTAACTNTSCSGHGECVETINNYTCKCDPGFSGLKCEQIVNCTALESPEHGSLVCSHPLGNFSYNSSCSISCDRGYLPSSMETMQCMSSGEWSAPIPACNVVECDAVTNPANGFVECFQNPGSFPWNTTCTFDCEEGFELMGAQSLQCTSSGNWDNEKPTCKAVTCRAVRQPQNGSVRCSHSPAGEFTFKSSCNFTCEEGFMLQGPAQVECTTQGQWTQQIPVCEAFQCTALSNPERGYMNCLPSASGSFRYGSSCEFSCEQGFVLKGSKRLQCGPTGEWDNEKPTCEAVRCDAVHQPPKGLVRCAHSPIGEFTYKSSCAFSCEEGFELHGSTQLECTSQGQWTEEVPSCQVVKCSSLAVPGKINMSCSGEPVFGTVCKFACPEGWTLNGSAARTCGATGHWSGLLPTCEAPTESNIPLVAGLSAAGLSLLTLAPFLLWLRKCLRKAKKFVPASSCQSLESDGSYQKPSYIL

Row | Structure (SMILES) | outcome [1] | outcome [2] | outcome [3] | outcome [4] | outcome [5] | outcome [6] | outcome [7] | outcome [8] | outcome (CD38, CD38 (gene 952)) | outcome (CD40, CD40 (gene 958)) | outcome (CD69, CD69 (gene 969)) | outcome [9] | outcome [10] | outcome [11] | outcome [12] | outcome [13] | outcome [14] | outcome [15] | outcome [16] | AC50 [16]
1 | c1ccc(-c2ccccc2)cc1 | inactive | inactive | inactive | inactive | inactive | inactive | inactive | inactive | inactive | inactive | inactive | inactive | inactive | inactive | inactive | inactive | inactive | inactive |  | 
2 | O=S(=O)(O)C(F)(F)C(F)(F)C(F)(F)C(F)(F)C(F)(F)C(F)(F)F | inactive | inactive | inactive | inactive | inactive | inactive | inactive | inactive | inactive | inactive | inactive | inactive | inactive | inactive | inactive | inactive | inactive | inactive | inactive | 
3 | CC(C)C(=O)OCC(C)(C)C(OC(=O)C(C)C)C(C)C (stereo unspecified) | inactive | inactive | inactive | inactive | inactive | inactive | inactive | inactive | inactive | inactive | inactive | inactive | inactive | inactive | inactive | inactive | inactive | inactive |  | 11.6 µM (active)
